Eight sequences from paper PMC8384837, “Expanding the binding specificity for RNA recognition by a PUF domain” can be followed below.

Assay in all cases: yeast three-hybrid, YBZ-1, SC-Leu-His + 0.5 mM 3-AT, 4 days
Common to all, as to settings: tags: N-Gal4 AD-HA kept; label: inside an RPR1-promoter hybrid RNA with tandem MS2 sites; ssRNA

One assay addresses PUM1 PUF domain R1-RKQ (Homo sapiens, UniProt Q14671 828-1176, S863R;R864K). The gist of the method:
(§1)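 Each repeat of the Pumilio-1 PUF domain was randomized at its three base-contacting residues, and these libraries were co-expressed from a centromeric plasmid with matching RNA elements in strain YBZ-1. After four days on SC-Leu (input) or SC-Leu-His + 0.5 mM 3-AT (selection), the repeat regions were PCR-amplified and Illumina-sequenced. The interaction score compares variant frequency between input and selection as a log change, computed in log2 with a pseudocount of 1 for absent variants.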

Another assay addresses PUM1 PUF domain R7-QPK (Homo sapiens, UniProt Q14671 828-1176, S1079Q;N1080P;E1083K). An outline of the steps: as §1
Another assay concerns the target PUM1 PUF domain R8-RRA (Homo sapiens, UniProt Q14671 828-1176, N1122R;Y1123R;Q1126A). The gist of the method: as §1
The next assay addresses PUM1 PUF domain R5-KQR (Homo sapiens, UniProt Q14671 828-1176, C1007K;R1008Q;Q1011R). The gist of the method: as §1
The next assay addresses T1, PUM1 PUF domain R6-RPG (Homo sapiens, UniProt Q14671 828-1176, N1043R;Y1044P;Q1047G).
T1 sequence: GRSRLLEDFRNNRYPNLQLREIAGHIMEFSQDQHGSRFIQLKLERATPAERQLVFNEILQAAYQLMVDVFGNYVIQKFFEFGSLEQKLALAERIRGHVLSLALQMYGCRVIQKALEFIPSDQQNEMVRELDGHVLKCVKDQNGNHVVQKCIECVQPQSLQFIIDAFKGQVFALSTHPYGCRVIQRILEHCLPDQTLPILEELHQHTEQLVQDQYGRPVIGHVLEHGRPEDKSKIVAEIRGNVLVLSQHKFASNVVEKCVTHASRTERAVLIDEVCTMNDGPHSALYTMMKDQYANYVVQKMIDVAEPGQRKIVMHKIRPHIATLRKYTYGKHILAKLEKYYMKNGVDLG
The gist of the method: as §1

The target in the next assay is PUM1 PUF domain R8-RHV (Homo sapiens, UniProt Q14671 828-1176, N1122R;Y1123H;Q1126V). An outline of the steps:
as §1

Another assay has as its target PUM1 PUF domain R8-FYH (Homo sapiens, UniProt Q14671 828-1176, N1122F;Q1126H). An outline of the steps:
as §1

For another assay, the target named is PUM1 PUF domain R5-HAD (Homo sapiens, UniProt Q14671 828-1176, C1007H;R1008A;Q1011D). The gist of the method: as §1
Another assay addresses PUM1 PUF domain R7-ASR (Homo sapiens, UniProt Q14671 828-1176, S1079A;N1080S;E1083R). An outline of the steps:
as §1

The next assay concerns the target PUM1 PUF domain R5-SMS (Homo sapiens, UniProt Q14671 828-1176, C1007S;R1008M;Q1011S). An outline of the steps: as §1

For the sequence “GGCUAGAACUAGUGGAUCCCCCGGCGCCCGGCGGCUCGAGCCCGGGUAAGUGUAAAUGGUCUGCAUGCCGCCGGGCGCCAUGCCUGCAGGUCGACUCUAGAAAACAUG”, the binding signal in the assay with PUM1 PUF domain R1-RKQ was 2.35 log2 enrichment (interaction score).

In the case of “GGCUAGAACUAGUGGAUCCCCCGGCGCCCGGCGGCUCGAGCCCGGGUAAGUCUAAAUAGUCUGCAUGCCGCCGGGCGCCAUGCCUGCAGGUCGACUCUAGAAAACAUG”, the binding signal in the assay with PUM1 PUF domain R7-QPK is 4.87 log2 enrichment (interaction score).

Take “GGCUAGAACUAGUGGAUCCCCCGGCGCCCGGCGGCUCGAGCCCGGGUAAGUGUAAAUAGUCUGCAUGCCGCCGGGCGCCAUGCCUGCAGGUCGACUCUAGAAAACAUG”: the binding signal in the assay with PUM1 PUF domain R8-RRA was 1.42 log2 enrichment (interaction score); with PUM1 PUF domain R5-KQR, 0.64 log2 enrichment (interaction score); with PUM1 PUF domain R6-RPG, 3.6 log2 enrichment (interaction score); with PUM1 PUF domain R8-RHV it was 3.99 log2 enrichment (interaction score).

Take “GGCUAGAACUAGUGGAUCCCCCGGCGCCCGGCGGCUCGAGCCCGGGUAAGCGUAAAUAGUCUGCAUGCCGCCGGGCGCCAUGCCUGCAGGUCGACUCUAGAAAACAUG”: the binding signal with PUM1 PUF domain R8-RRA is 3.15 log2 enrichment (interaction score); with PUM1 PUF domain R8-FYH, 2.85 log2 enrichment (interaction score); with PUM1 PUF domain R8-RHV it was 5.23 log2 enrichment (interaction score).

As to “GGCUAGAACUAGUGGAUCCCCCGGCGCCCGGCGGCUCGAGCCCGGGUAAGUGUCAAUAGUCUGCAUGCCGCCGGGCGCCAUGCCUGCAGGUCGACUCUAGAAAACAUG”, the values for the binding signal in the assay with PUM1 PUF domain R5-KQR and in the assay with PUM1 PUF domain R5-HAD were 2.87 log2 enrichment (interaction score) and 6.65 log2 enrichment (interaction score), respectively.

Consider “GGCUAGAACUAGUGGAUCCCCCGGCGCCCGGCGGCUCGAGCCCGGGUAAGUUUAAAUAGUCUGCAUGCCGCCGGGCGCCAUGCCUGCAGGUCGACUCUAGAAAACAUG”, for which the binding signal with PUM1 PUF domain R7-ASR is 2.25 log2 enrichment (interaction score).

For “GGCUAGAACUAGUGGAUCCCCCGGCGCCCGGCGGCUCGAGCCCGGGUAAGUGUUAAUAGUCUGCAUGCCGCCGGGCGCCAUGCCUGCAGGUCGACUCUAGAAAACAUG”, in the assay with PUM1 PUF domain R5-SMS, the binding signal was 0.83 log2 enrichment (interaction score).

For the sequence “GGCUAGAACUAGUGGAUCCCCCGGCGCCCGGCGGCUCGAGCCCGGGUAAGUGUGAAUAGUCUGCAUGCCGCCGGGCGCCAUGCCUGCAGGUCGACUCUAGAAAACAUG”, in the assay with PUM1 PUF domain R5-SMS, the binding signal was 2.69 log2 enrichment (interaction score).
